The values that follow come from PubChem BioAssay (NCATS).

Inconclusive results are not listed. The source made the active and inactive calls. The call rests on the fitted dose curve; in most records, active means well fitted curve in the direction sought with a large enough effect; inconclusive means small, poorly fitted or top-dose-only effect, or another doubt; inactive means no such curve, though single readings can be large; an effect the other way counts as inactive or inconclusive.

For assay [1], the target named is Guanine nucleotide-binding protein G(i) subunit alpha-1 (Homo sapiens) (UniProt P63096). Briefly: qHTS Assay for Inhibitors of RGS12 GoLoco Motif Activity (Green Fluorophore) (AID 879).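 Further: negative values mean loss of peptide binding seen as reduced polarization.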 An outline of the steps: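 Fluorescence polarization assay: 50 nM Gαi1 with 10 nM FITC-labeled RGS12 GoLoco peptide in 10 mM Tris pH 7.5, 150 mM NaCl, 0.1 mM GDP, 0.05% NP40, 10 min at room temperature with compound.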
Chain of Guanine nucleotide-binding protein G(i) subunit alpha-1 (Homo sapiens) (P63096 whole entry, looked up): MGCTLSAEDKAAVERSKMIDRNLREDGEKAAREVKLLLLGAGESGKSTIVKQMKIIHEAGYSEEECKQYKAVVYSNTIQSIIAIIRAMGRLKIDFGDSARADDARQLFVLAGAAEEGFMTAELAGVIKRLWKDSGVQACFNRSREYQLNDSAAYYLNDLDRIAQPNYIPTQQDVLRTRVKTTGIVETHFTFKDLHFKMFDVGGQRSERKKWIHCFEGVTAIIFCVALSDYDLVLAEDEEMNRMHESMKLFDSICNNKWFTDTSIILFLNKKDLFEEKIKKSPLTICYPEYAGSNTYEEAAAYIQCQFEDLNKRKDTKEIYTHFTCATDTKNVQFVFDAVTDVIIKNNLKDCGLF

Assay [2] can be described thus: qHTS Assay for Identification of Small Molecule Agonists for Thrombopoietin (TPO) Signaling Pathway (AID 917). An outline of the steps:
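Reporter: GpIIb promoter–luciferase in murine Ba/F3 expressing human TPO receptor. Pre-starved of IL-3 overnight; compounds with 26 pM TPO, 24 hrs, 37 C/5% CO2; luminescence read.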
(In qHTS, concentration-response curves come from the screen itself.)

Assay [3] deals with ATP-dependent 6-phosphofructokinase (Trypanosoma brucei brucei) (UniProt O15648). Briefly: qHTS Assay to Find Inhibitors of T. brucei phosphofructokinase: hit validation (AID 492961).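 Further: luminescence reports ADP formed as PFK phosphorylates fructose-6-phosphate with ATP.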 An outline of the steps:
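Measures ADP output of PFK (1.25 nM) at 0.1 mM ATP, 0.5 mM F6P, pH 8.0 TEA buffer with 5 mM MgCl2. No-enzyme wells define full inhibition; uninhibited enzyme wells define zero.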

Another assay deals with AA1029. Put plainly: qHTS profiling for inhibitors of Plasmodium falciparum proliferation (AID 504749). Further: nearly all actives have a fitted effect of over 60% in size. The note with it: P. falciparum in erythrocytes, SYBR Green DNA, 72 h; series mostly up to 28.7 µM. The essentials: (§1)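 Infected RBCs, 0.3% parasitemia/2.5% Hct final; cpd 72 h, 37 C, 5% CO2; lysis buffer with saponin/triton/SYBR Green I, o/n RT dark; FI 485/535; norm. to artemisinin (0.29 uM) and DMSO.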

The next assay relates to ATS95. Described as above. The note with it: P. falciparum in erythrocytes, SYBR Green DNA, 72 h; series mostly up to 28.7 µM. An outline of the steps: as §1
For the next assay, the system named is CP211. Described as above. The note with it: P. falciparum in erythrocytes, SYBR Green DNA, 72 h; series mostly up to 28.7 µM. The essentials: as §1
The subject of the next assay is CP215. The description is as above. The note with it: P. falciparum in erythrocytes, SYBR Green DNA, 72 h; series mostly up to 28.7 µM. An outline of the steps: as §1
In another assay the test system is CP269. Described as above. The note with it: P. falciparum in erythrocytes, SYBR Green DNA, 72 h; series mostly up to 28.7 µM. An outline of the steps:
as §1

The next assay deals with CP291. The description is as above. The note with it: P. falciparum in erythrocytes, SYBR Green DNA, 72 h; series mostly up to 28.7 µM. The essentials:
as §1

The next assay has as its system CP297. The description is as above. The note with it: P. falciparum in erythrocytes, SYBR Green DNA, 72 h; series mostly up to 28.7 µM. An outline of the steps:
as §1

A further assay relates to CP325. The description is as above. The note with it: P. falciparum in erythrocytes, SYBR Green DNA, 72 h; series mostly up to 28.7 µM. An outline of the steps: as §1
The subject of the next assay is CP329. The description is as above. The note with it: P. falciparum in erythrocytes, SYBR Green DNA, 72 h; series mostly up to 28.7 µM. The essentials: as §1
The next assay relates to DIV14. The assay is described as above. The note with it: P. falciparum in erythrocytes, SYBR Green DNA, 72 h; series mostly up to 28.7 µM. An outline of the steps:
as §1

The next assay concerns PAD. Described as above. The note with it: P. falciparum in erythrocytes, SYBR Green DNA, 72 h; series mostly up to 28.7 µM. The essentials: as §1
For the next assay, the system named is PC15. Described as above. The note with it: P. falciparum in erythrocytes, SYBR Green DNA, 72 h; series mostly up to 28.7 µM. An outline of the steps: as §1
A further assay relates to PC26. The assay is described as above. The note with it: P. falciparum in erythrocytes, SYBR Green DNA, 72 h; series mostly up to 28.7 µM. An outline of the steps:
as §1

A further assay has as its system SC27B. The assay is described as above. The note with it: P. falciparum in erythrocytes, SYBR Green DNA, 72 h; series mostly up to 28.7 µM. An outline of the steps:
as §1

In a further assay the test system is TAB165. The description is as above. The note with it: P. falciparum in erythrocytes, SYBR Green DNA, 72 h; series mostly up to 28.7 µM. An outline of the steps: as §1
Assay [4] deals with Cytochrome P450 2D6 (Homo sapiens) (UniProt P10635). Briefly: qHTS Assay for Inhibitors and Substrates of Cytochrome P450 2D6 (AID 891). Further: nearly all actives have a fitted effect of over 60% in size. Further: potency means the concentration at half of the fitted maximal effect. The essentials:
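Human CYP2D6 (5 nM) with 30 uM Luciferin-ME EGE (at Km) in 100 mM KPO4, compound preincubated 10 min, then NADPH regeneration system for 60 min at room temperature. Luciferin read by luminescence; normalized to 1.43 uM quinidine.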

Assay [5] concerns the target Cytochrome P450 2C19 (Homo sapiens) (UniProt P33261). Put plainly: qHTS Assay for Inhibitors and Substrates of Cytochrome P450 2C19 (AID 899). Further: nearly all actives have a fitted effect of over 60% in size. An outline of the steps: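 Reactions contain 5nM enzyme, 10uM Luciferin-H EGE (KM) and 50mM KPO4; compound preincubates 10 min at 37C, NADPH regeneration starts turnover for 60 min. Luminescence after detection reagent gives activity.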

Chain of Cytochrome P450 2C19 (Homo sapiens) (P33261 whole entry, looked up): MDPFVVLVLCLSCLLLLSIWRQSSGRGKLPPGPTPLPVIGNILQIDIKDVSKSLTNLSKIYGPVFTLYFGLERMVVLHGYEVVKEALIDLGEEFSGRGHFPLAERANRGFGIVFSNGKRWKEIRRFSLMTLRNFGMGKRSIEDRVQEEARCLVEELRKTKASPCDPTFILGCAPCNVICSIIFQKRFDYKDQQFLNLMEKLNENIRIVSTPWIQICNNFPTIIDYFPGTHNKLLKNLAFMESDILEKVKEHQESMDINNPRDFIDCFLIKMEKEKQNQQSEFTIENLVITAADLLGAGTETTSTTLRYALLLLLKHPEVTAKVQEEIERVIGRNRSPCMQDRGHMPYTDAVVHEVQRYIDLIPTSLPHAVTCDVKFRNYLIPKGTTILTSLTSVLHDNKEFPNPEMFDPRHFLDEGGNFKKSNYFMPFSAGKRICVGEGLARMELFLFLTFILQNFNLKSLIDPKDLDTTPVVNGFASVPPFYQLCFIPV
Chain of Cytochrome P450 2D6 (Homo sapiens) (P10635 whole entry, looked up): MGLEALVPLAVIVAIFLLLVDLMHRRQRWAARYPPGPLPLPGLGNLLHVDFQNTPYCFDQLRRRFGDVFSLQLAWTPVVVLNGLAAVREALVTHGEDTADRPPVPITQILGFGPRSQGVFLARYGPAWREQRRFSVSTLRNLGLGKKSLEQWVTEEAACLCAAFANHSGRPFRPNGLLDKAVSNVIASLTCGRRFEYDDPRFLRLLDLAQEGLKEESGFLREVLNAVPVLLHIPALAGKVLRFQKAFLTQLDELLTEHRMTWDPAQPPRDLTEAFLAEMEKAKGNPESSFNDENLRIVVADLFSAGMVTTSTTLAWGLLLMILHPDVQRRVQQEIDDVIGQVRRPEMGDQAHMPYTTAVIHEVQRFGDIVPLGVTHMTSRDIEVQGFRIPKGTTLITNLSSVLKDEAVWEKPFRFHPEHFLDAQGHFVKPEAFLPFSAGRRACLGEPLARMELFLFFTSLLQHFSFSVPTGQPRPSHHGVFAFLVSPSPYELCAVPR
Chain of ATP-dependent 6-phosphofructokinase (Trypanosoma brucei brucei) (O15648 whole entry, looked up): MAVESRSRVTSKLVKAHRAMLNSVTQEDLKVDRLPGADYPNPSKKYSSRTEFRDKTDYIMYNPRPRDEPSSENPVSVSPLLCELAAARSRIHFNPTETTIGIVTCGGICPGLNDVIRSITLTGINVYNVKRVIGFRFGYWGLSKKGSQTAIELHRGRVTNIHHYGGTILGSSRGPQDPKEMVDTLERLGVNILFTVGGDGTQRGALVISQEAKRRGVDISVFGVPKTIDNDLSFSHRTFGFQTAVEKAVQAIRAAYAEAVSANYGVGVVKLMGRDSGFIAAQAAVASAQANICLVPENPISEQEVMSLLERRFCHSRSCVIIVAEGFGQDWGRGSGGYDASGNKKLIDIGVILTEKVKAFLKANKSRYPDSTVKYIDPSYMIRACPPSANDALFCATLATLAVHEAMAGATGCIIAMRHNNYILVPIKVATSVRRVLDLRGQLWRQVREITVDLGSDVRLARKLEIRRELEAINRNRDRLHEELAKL

Take `C[C@H](NC(C)(C)C)C(=O)c1cccc(Cl)c1`: the outcome in assay [1] and in assay [2] was inactive. Moreover, the Potency result (in assay [3]; with AA1029; in the assay on ATS95; in the assay on CP211; with CP215; with CP269) was “inactive” each time. Further, the Potency result in the assay on CP291, with CP297, in the assay with CP325, in the assay with CP329, in the assay with DIV14 and in the assay with PAD was “inactive” in each case. The Potency entry in the assay with PC15, with PC26, in the assay on SC27B and in the assay with TAB165 was “inactive” throughout.

For `CCC[C@@](C)(COC(N)=O)COC(=O)NC(C)C`, the Potency result in [4] and in assay [5] was “inactive” throughout.

Turning to `CN(C)C(=O)Oc1cc(OC(=O)N(C)C)cc([C@@H](O)CNC(C)(C)C)c1`, the Potency in assay [4] is 7.94 µM (active). In addition, the Potency result (in [5]; in the assay on AA1029; in the assay with ATS95; in the assay with CP211; in the assay with CP215; in the assay with CP269) was “inactive” each time. The Potency result with CP291, in the assay with CP297, with CP325, with CP329, in the assay with DIV14 and in the assay on PAD was “inactive” throughout. The Potency entry in the assay on PC15, with PC26, with SC27B and in the assay on TAB165 was “inactive” in each case.
